Data from PubChem BioAssay (NCI).
The panel holds about 83,000 compounds, 20% with a hit somewhere; the sample as a whole holds those more often.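 Each cell line was grown in a 96-well plate and treated with one concentration of compound for 48 hours. Values below 10 were considered active.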 Unmarked numbers belong to inactive results. Active and inactive are the calls of the source.

Columns and labels:
Assay in all cases: NCI-60 one-dose screen, 48 h (100 = growth as untreated, 0 = no growth, -100 = all killed)
Conditions in all cases: 10 µM unless noted
[1] = test system: T-47D breast
[2] = test system: BT-549 breast
[3] = test system: MDA-MB-435 melanoma
[4] = test system: SW-620 colon
[5] = test system: MCF7 breast
[6] = test system: HCT-116 colon
[7] = test system: HCC-2998 colon
[8] = test system: KM12 colon

| Structure (SMILES) | growth [1] | growth [2] | growth [3] | growth [4] | growth [5] | growth [6] | growth [7] | growth [8] |
| --- | --- | --- | --- | --- | --- | --- | --- | --- |
| Cc1c(C(N)=O)sc2c1c(=O)n(Cc1ccccc1)c1nnc(S(C)(=O)=O)n21 | 89.4% | 78.9% | 81.7% | 94.3% | 73.3% | 79.6% | 103% | 109% |
| O=C(Nc1ccc(Cl)cn1)C1(c2ccccc2)CCCCC1 | 94.7% | 98.4% | 125% | 96.6% | 96.3% | 117% | 99.1% | 101% |
| CCCCN(CCC)CCCCCCCCCCN1CCCc2ccccc21 | 102% | 89.6% | 85.2% | 43.9% | 76.2% | 58.3% | 98.3% | 45.2% |
| NC(=O)CC(NC(=O)COc1ccc(Cl)cc1Cl)C(=O)O (stereo unspecified) | 109% | 108% | 107% | 105% | 102% | 101% | 109% | 104% |
| CC(C)OC(=O)Nn1cnc2ccccc21 | 114% | 116% | 110% | 111% | 120% | 87.4% | 105% | 114% |
| COC(=O)C(C(=O)OC)C(Br)C(Br)C(Br)c1ccccc1 (stereo unspecified) | -32.9% (active) | 108% | 91.2% | 18.6% | 8.14% (active) | 16.5% | 110% | 101% |
| CC(O)c1cc[cH-]c1.[Fe+2].c1cc[cH-]c1 (stereo unspecified) | 101% | 95.5% | 104% | 103% | 103% | 94.1% | 109% | 103% |
| O=C1C(Br)=CC2C1C1C3CCC3C2(Br)C12OCCO2 (stereo unspecified) | 3.72% (active) | 45.6% | 23.7% | 17.3% | 2.12% (active) | 16.1% | 74.8% | 44.9% |
| COC(=O)c1cc(Nc2ccc(O)c3c2C(=O)c2c([N+](=O)[O-])ccc(O)c2C3=O)cc(C(=O)OC)c1 | 68.9% | 44.7% | -84.4% (active) | 13.1% | 33.3% | 36.1% | 36.3% | 88.7% |
| C[C@]12CC[C@H]3[C@@H](CC[C@H]4C[C@@H](O)CC[C@@]43C)[C@@H]1CC(=O)C2 | 106% | 103% | 116% | 103% | 124% | 99.3% | 101% | 108% |
| [2H]c1nc(=Nc2cc(NC(=O)C=C)c(N(C)CCN(C)C)cc2OC)[nH]c(-c2cn(C([2H])([2H])[2H])c3ccccc23)c1[2H] | 33% | 62.9% | 22.2% | 21.1% | 23.4% | 13.7% | 51% | 65.3% |
| Oc1ccc([S+](c2ccc(O)cc2)c2ccc(O)cc2)cc1 | 107% | 107% | 107% | 107% | 98.8% | 107% | 106% | 107% |
| Oc1ccccc1/C=N/N=C\c1ccccc1Cl | 67.1% | 86.2% | 107% | 94.6% | 54.1% | 100% | 100% | 88.4% |
| O=C(N/N=C/c1coc2ccccc2c1=O)c1cc2oc(-c3ccccc3)cc2[nH]1 | 84.7% | 77.2% | 100% | 102% | 97.2% | 96.5% | 98.8% | 101% |
| COc1ccc2c(c1)/C(=C1/S/C(=N/c3nnc(C)s3)NC1=O)C(=O)N2Cc1ccc(Br)cc1 | 22% | 42.9% | 39.3% | 44.5% | 35.1% | 19.7% | 46.1% | 27.7% |
| CCCCN(CCCC)CC(O)CN(CC)CC (stereo unspecified) | 97.6% | 96.1% | 92.2% | 99.3% | 96% | 97% | 102% | 108% |
| COc1cc(N)c2nccc(C)c2c1OC | 108% | 83.3% | 110% | 94.1% | 113% | 102% | 149% | 101% |
| CCCCCCCCCCC(C[N+](C)(C)C/C=C/c1ccccc1)C(O)c1ccccc1 (stereo unspecified) | 10.3% | -6.83% (active) | -66% (active) | 2.5% (active) | -66.9% (active) | -87.7% (active) | 7.77% (active) | -97.5% (active) |
| O=S(=O)(Cc1cccc2c(CS(=O)(=O)c3ccc(Cl)cc3)cccc12)c1ccc(Cl)cc1 | 100% | 105% | 77.7% | 88.5% | 85.4% | 95.5% | 101% | 88.1% |
| N=C(N)c1ccc(-c2ccc(-c3ccc(Cl)cc3)s2)s1 | -31.7% (active) | 76.4% | -91.4% (active) | -69.5% (active) | -66% (active) | -98.4% (active) | -74.2% (active) | -85.3% (active) |
| O=C(O)COc1ccc([N+](=O)[O-])cc1Cl | 86.1% | 107% | 107% | 108% | 102% | 105% | 113% | 103% |
| COc1cc(NC(C)CCCN)c2nc(C)ccc2c1OC (stereo unspecified) | 90.5% | 103% | 121% | 104% | 47.1% | 102% | 87.2% | 103% |
